HEK293 viab: GF-AFC viability counterscreen for inhibitors of alpha-synuclein gene (SNCA) expression. HEK-293-SNCA-luc viability, GF-AFC fluorescence, 24 h. Potency, µM (titrated, usually from 57.1 µM), inactives show top-dose activity change, negative = cytotoxicity, usual class: cytotoxic. 150,000 tested, 0.12% active;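 also: potency is read from the fitted curve at half-maximal effect; 0% = DMSO-treated cells and -100% = medium-only wells without cells; nearly all actives have a fitted effect of over 30% in size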
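Cytotoxicity counterscreen: after 24 h compound treatment of genome-edited SNCA-luciferase HEK-293 cells, live-cell protease substrate GF-AFC read by fluorescence after 30 min; activity scaled between DMSO (0%) and medium-only (-100%), curves Hill-fitted.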
SNCA expr inh: Primary qHTS assay for inhibitors of alpha-synuclein gene (SNCA) expression; HEK-293 SNCA-luciferase knock-in, luminescence, 24 h; Potency, µM (highest dose often 57.2 µM), for the others: top-dose activity change, negative = inhibition, usual class: inhibitors; 140,000 tested, 0.17% active; AID 1671194, 2021;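 also: potency is read from the fitted curve at half-maximal effect; plate controls were DMSO cells for no effect and cell-free wells for full effect; nearly all actives have a fitted effect of over 45% in size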
KDM5B inhibitor: Primary screen for KDM5B Histone Demethylases FDH-coupled qHTS | Lysine-specific demethylase 5B (Homo sapiens), Q9UGL1 | KDM5B demethylase, FDH-coupled NADH fluorescence (FDH is formaldehyde dehydrogenase) | Potency, µM (series often up to 57.7 µM), hits mostly inhibitors | 220,000 tested, 2.6% active; also: potency is read from the fitted curve at half-maximal effect; 0% is about no effect; nearly all actives have a fitted effect of over 70% in size
Target sequence (Q9UGL1 whole entry, looked up): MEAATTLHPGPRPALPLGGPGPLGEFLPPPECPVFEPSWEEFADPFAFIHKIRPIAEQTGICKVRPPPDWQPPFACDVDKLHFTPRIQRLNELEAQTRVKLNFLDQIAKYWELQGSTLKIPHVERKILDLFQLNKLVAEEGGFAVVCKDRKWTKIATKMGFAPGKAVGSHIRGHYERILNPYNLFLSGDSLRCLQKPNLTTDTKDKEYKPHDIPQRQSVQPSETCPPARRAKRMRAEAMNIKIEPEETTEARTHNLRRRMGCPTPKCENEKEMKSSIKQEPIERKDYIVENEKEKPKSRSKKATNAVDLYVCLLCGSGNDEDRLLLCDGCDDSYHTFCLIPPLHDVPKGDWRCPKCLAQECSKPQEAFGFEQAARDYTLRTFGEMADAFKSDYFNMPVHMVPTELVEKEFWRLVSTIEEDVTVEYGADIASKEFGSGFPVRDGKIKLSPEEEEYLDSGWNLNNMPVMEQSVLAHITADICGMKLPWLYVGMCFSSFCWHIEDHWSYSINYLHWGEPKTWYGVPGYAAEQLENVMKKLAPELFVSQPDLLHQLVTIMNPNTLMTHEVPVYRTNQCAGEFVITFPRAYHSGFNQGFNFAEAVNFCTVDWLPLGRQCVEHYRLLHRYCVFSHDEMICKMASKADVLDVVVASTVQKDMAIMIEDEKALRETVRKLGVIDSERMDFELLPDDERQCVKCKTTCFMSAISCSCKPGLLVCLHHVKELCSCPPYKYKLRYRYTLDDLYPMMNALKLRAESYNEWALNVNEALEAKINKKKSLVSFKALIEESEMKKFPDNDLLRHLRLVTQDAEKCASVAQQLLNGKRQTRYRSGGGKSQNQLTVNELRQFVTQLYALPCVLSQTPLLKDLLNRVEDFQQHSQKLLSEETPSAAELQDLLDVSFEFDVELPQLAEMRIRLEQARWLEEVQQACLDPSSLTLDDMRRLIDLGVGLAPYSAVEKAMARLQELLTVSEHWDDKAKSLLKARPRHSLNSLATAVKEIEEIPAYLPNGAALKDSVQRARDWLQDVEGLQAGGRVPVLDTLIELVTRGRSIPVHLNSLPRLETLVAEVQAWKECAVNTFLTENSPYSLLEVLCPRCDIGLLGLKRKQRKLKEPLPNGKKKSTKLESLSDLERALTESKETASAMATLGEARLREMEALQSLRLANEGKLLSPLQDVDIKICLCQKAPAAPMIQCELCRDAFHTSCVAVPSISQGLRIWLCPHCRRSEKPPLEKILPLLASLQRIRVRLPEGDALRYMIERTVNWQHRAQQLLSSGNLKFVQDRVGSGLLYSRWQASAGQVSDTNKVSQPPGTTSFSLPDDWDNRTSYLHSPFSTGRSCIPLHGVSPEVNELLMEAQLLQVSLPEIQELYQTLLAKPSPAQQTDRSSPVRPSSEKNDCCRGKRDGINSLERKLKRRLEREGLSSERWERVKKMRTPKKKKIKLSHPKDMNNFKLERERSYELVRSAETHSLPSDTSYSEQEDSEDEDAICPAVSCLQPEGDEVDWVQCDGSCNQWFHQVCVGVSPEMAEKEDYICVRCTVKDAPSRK
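Compound dilutions met 200 nM (final) KDM5BΔAP for 10 min at room temperature before substrate addition. The substrate mix held 12.5 µM H3K4me3 with cofactors 25 µM α-ketoglutarate and 50 µM Fe²⁺. NADH signal gain over 30 min defined activity.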
IP6K1 inh: Primary qHTS assay for small molecule inhibitors of Inositol hexaphosphate kinase 1 (IP6K1); Inositol hexakisphosphate kinase 1 (Homo sapiens), Q92551; IP6K1 kinase, ADP-Glo luminescence, 2 h; hits give low values; activity change, % (series mostly up to about 58 µM); 140,000 tested, 0.81% active; AID 1645851, 2021; in the data active = activity change below about -25%; also: % is scaled to controls: 0 for no effect and ±100 for the full control effect
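ADP-Glo luminescence measures ADP made by human IP6K1 during a 2 h RT reaction with ATP/IP6 (mix at 1.3 mM/130 uM); top library doses 57.5 and 19.1 uM final.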
An asterisk follows results filed as active; i = inactive; ? = inconclusive; · = no result given; [ ] = remark or other dose. Hits are enriched below; roughly 3% of the tested compounds scored in any of these assays. Unless noted, calls follow the shape of the dose curve; as a rule, active = well fitted curve in the direction sought with a large enough effect; inconclusive = small, poorly fitted or top-dose-only effect, or another doubt; inactive = no such curve, though single readings can be large; an effect the other way counts as inactive or inconclusive.

SMILES	HEK293 viab	SNCA expr inh	KDM5B inhibitor	IP6K1 inh
Cc1ccc(Cl)cc1NC(=O)CSCc1cnn(-c2ccccc2)c1-n1cccc1	-16%	?	i	25
Cc1cccc(-n2c(SCC(=O)N(C)CCC#N)nc3ccccc3c2=O)n1	·	·	i	·
COc1cc(OC)cc(C(=O)Oc2ccccc2Cl)c1	·	·	i	·
CN1CCN(c2cc(N3CC[C@H](CO)[C@H](O)C3)nc(N)n2)CC1	-4%	-17%	i	-7
CN(C)c1ccc(-c2nnc([C@H]3CCN(C4CCC4)C3)o2)cc1	-3%[87.6 µM]	68%[87.6 µM]	28µM*	-3
CC(=O)Nc1ccc(CC(=O)N2CCc3c(nc4cc(-c5ccccc5)[nH]n4c3=O)C2)cc1	2%	16%	22µM*	23
CCn1nc(CC(C)C)cc1C(=O)N1C[C@@H](NC(C)=O)[C@H](C(C)C)C1	0%	2%	35µM*	-6
CCC(Oc1ccccc1)C(=O)Nc1sc(C(=O)OC)c(C)c1C(=O)OC (stereo not drawn)	·	·	i	·
CN(Cc1cc(C2CC2)n[nH]1)c1nccc(-c2cccnc2)n1	-1%	34%	22µM*	29
Cc1c(OS(C)(=O)=O)ccc2c3c(c(=O)oc12)CCCC3	·	·	i	·
O=c1[nH]c(C2CCCN(Cc3ccccn3)C2)nn1-c1ccccc1 (stereo not drawn)	-29%[87.6 µM]	?	22µM*	30
CCCOc1nccnc1NC1CCN(C(=O)c2cccs2)CC1	-15%	-9%	?	-2
COc1ccc(-c2cc(-c3nc(-c4cccc(Cl)c4)no3)[nH]n2)cc1	·	·	i	·
O=C(Nc1ccc(Cl)cc1Cl)c1cc2cccnn2n1	6%[87.6 µM]	?	i	-10
CC(C)CNC(=O)c1ccc(-c2nnc3ccc(NC(=O)C4CC4)cn23)cc1	-2%	?	14µM*	-12
CC1=C[C@@H](CNc2ccccn2)[C@H](C(C)C)C[C@H]1Cc1nnc(-c2cncn2C)o1	-28%[87.6 µM]	?	35µM*	-4
Cc1ccc(C(CNC(=O)c2cc(=O)c3cc(Br)ccc3o2)N2CCC(C)CC2)o1 (stereo not drawn)	·	·	i	·
Cc1c(C(=O)N2CCC(c3nc4ccccc4o3)CC2)oc2ccccc12	·	·	i	·
COc1ccc(-c2c(C(=O)Nc3cccc(Cl)c3)nc3sccn23)cc1	-8%[87.6 µM]	-6%[87.6 µM]	·	12
Cc1ccc(NC(=O)N2CCc3c(C(=O)NCCCN4CCCC4=O)cccc32)cc1	2%	2µM*	i	-5
O=C(NCc1ccncc1)c1nc(-c2cccnc2)c2cnccn12	8%	9%	?	-11
Cc1ccccc1-c1noc(-c2ccc(NC(C)c3cnn(C)c3)nc2)n1 (stereo not drawn)	?	?	28µM*	25
O=[N+]([O-])c1ccc(NC(=S)Nc2ccc3c(c2)CCC3)cc1	·	·	i	·
CC1(C(=O)NCC2CC2)CCc2cnc(NCc3ccccc3)nc21 (stereo not drawn)	-6%[87.6 µM]	?	40µM*	5
Cc1ccc(-c2nn(CC(=O)O)c(=O)c3ccccc23)cc1	·	·	i	·
SMILES	HEK293 viab	SNCA expr inh	KDM5B inhibitor	IP6K1 inh
CCN(CC)c1cc(CCC(=O)N(C)Cc2ccccc2)ccn1	0%	-23%	22µM*	18
C[S+](=O)([O-])c1ccc(-c2nccc3c(=O)cc(-c4ccncc4)oc23)cc1	2%[87.6 µM]	21%[87.6 µM]	32µM*	-5
COc1ccc(S(=O)(=O)NC[C@@H]2C=C(C)[C@H](CC(=O)N3CCN(c4ccccn4)CC3)C[C@H]2C(C)C)cc1	?	?	28µM*	-4
Cc1ccc(-c2ccc3nnc(CNC(=O)CCC4CCCC4)n3n2)cc1	-4%	25%	28µM*	11
COc1ccccc1-c1ccnc(-n2ncc(C(=O)NCCc3cccnc3)c2C2CC2)n1	1%	90%	32µM*	-6
CN(C)C(=O)c1[nH]cnc1C(=O)NCC(C)(C)C	·	·	i	·
O=C(NCc1ccc2c(c1)CCN2C(=O)c1ccc(F)cc1)c1c(F)cccc1F	-7%	-2%	i	1
Cc1cccc(CNC(=O)c2cc3c(N4CCSCC4)nc(C)cn3n2)c1	0%	-20%	?	6
O=C(NCc1ccc(Cl)nc1)c1cccn2nccc12	0%[87.6 µM]	?	35µM*	5
Cc1cc(C[C@@H]2COC[C@@H]2NC(=O)COc2cccc(C)c2C)on1	4%	-28%	20µM*	2
O=C(Cn1cnnn1)N1CCc2onc(-c3cccc4ccccc34)c2C1	-10%	?	32µM*	-4
Cn1nccc1CN1CCCC2(COc3ccccc3C(=O)N2)C1 (stereo not drawn)	?	?	40µM*	7
COc1ccc(Cc2nc3nccc(-c4ccc5c(c4)OCCCO5)n3n2)cc1	4%	2%	?	12
O=C(NCc1nnc2c(-c3nc(C4CC4)no3)cccn12)C1CCCC1	-3%	-9%	28µM*	1
COCCNC(=O)C1(C)CCc2cnc(Nc3ccccc3)nc21 (stereo not drawn)	-14%[87.6 µM]	-33%[87.6 µM]	i	-4
CN(C)Cc1ccc(-c2cc3c(ccn3Cc3ccncc3)c(N3CCOCC3)n2)cc1	-22%[87.6 µM]	-9%[87.6 µM]	40µM*	-12
CN(C)CC(O)c1cc2n(n1)CCCN(C(=O)c1cccn1C1CC1)C2 (stereo not drawn)	2%	-31%	i	17
Cc1ccc(C(=O)NCCc2nc3cc(NC(=O)c4ccccc4C)ccc3n2C)cc1F	·	·	i	·
CC(C)c1nc2nccc(-c3ccc(F)cc3)n2n1	0%	-9%	28µM*	7
Cc1ccccc1NC(=O)c1ccc2c(c1)NC(=O)CS2	·	·	i	·
COc1ccccc1OCCn1c(NC(=O)c2ccco2)nc2ccccc21	·	·	i	·
CC(Oc1ccccc1)C(=O)N1CC(Oc2cccc(-c3nc(-c4ccccc4)no3)c2)C1 (stereo not drawn)	7%	24%	22µM*	-1
CC(=O)CC(C)(C)S(=O)(=O)c1ccc(Cc2ccc(S(=O)(=O)C(C)(C)CC(C)=O)cc2)cc1	·	·	i	·
CCc1noc(-c2cccn3c(CNC(=O)Cc4cccc(F)c4)nnc23)n1	-6%	-14%	25µM*	8
Cn1cc(-c2nc(N3CCOCC3)cc3c2CN(CC2CC2)C3=O)cn1	15%[87.6 µM]	15%[87.6 µM]	i	10
c1ccc(CCCNc2ncncc2-c2nc(-c3ccccc3)no2)cc1	11%	-17%	28µM*	-11
CCc1noc(-c2cccn3c(CNC(=O)c4c(F)cccc4Cl)nnc23)n1	-5%	-15%	28µM*	35
O=C(NCCc1cccnc1)c1ccccc1Cl	·	·	i	·
CCOC(=O)c1cnc2c(C)cc(C)cc2c1Nc1cccc(O)c1	·	·	i	·

From PubChem
